Laboratory results reported in PubChem BioAssay AID1508600 (Functional Genomics Laboratory (NCATS/FGL), 2020).
Hit rate of the full screen: of about 53,000 sequences, about 3,700 (7%) were called active. This is one part of a sample in which actives are shown more often than they occur.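 The calls were made as follows: active = gene knockdowns whose robust z-score for IL-1 alpha signal is at least 2 or at most -2, so actives lie on both sides; inactive = the rest.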

Experiment: Components of the Cytosolic LPS Sensing Pathway: Gene Identification via Genome-wide siRNA Screen;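 also: robust z of the log signal after scaling to non-targeting control siRNA wells of the plate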
Settings: RAW264.7 macrophages, IL-1a HTRF, actives lie on both sides, screened at 100 nM (by protocol), cells primed 5 h with Pam3CSK4 first
Method in brief: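 Mouse macrophage line RAW264.7 is transfected with siRNA (100 nM final), grown 48h, primed with TLR ligand Pam3CSK4 5 h and given intracellular LipidA 24 h. IL-1a in supernatant is read by HTRF and viability by luminescence.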

z-score, active:
GCAGUUGAGUCCACCUCAATT against Ccdc187 2.18
CCAUCCUCCUACUCGUUAGTT against Vmn1r233 2.03
AUGUCAGCGGCCCUAGAUGTT against Adam34l -2.09
GGAGGACAAUGAGGACGAUTT against Chrac1 2.1
CCAAACGAAGGAAGCUGACTT against Taf6l -2.09
GGCAUAGCUGGUCUGAAGATT against Slc3a2 2.06
GGAGGAUGGUGCCAACAUUTT against Psmc3 -2.02
GGUGGAAUAUUUCAUGGACTT against Csnk2a1 3.43
GGCACUCAAUGGUGAGCAATT against Sipa1 2.03
CCUCGUAGGGCCUAUGGUATT against Cyth4 -2.17
GGUGUAUCGGAACAGUGAGTT against Det1 -2.8
GAGUGAUGCGCAUUUCGAGTT against Sf3b5 -2.53
GCUCUCAGCAAAAACCGAGTT against Kif26b 2.98
GGAGACAACAACAAGACAUTT against Tbk1 3.12
GCUAUAUGUACCCUAGCCATT against H2aj 2.26
GCCCUCUUAUCUGAAUAAUTT against Stk17b 2.19
GGUUCAGCUGACGUAAAAATT against BC048562 -2.1
GGAAAUCUUCAUGAUCAGUTT against Fam24b -2.24
GGAAAUCCAUCGUUAUUCUTT against Abca8a 2.08
GCUCAAACGAAAUGAUUCATT against Gys2 2.01
GGUGAAUUCAACUCUCUAATT against Decr1 2.43
GCGUAUUUUAUGGAUGAAATT against Nfkbiz -2.42
GGAGAUUAGUUACUUCCAGTT against Slc1a7 3.5

z-score, inactive:
GCUUUCUUUUGCACUUGAATT against Ctc1 -1.1
CGGUAUCACGGUUAUCCUUTT against Olfr215 0.932
CCUUUACACCACUCUAUUUTT against Adgb -0.795
GCUUACAAGUUGCUACUGGTT against Dnajc8 0.425
CCAUAUAGCCUCAAAAUCGTT against Acat2 -0.395
CCUGAACGACAGAUUGGCATT against Krt20 -0.697
GGAGCAUCAUUUUAACACUTT against Tubd1 0.925
GCUCAACAAGGAUACGGUGTT against Tnfrsf11a 0.704
GCAUCAUACUGACCUGAGATT against Gml2 -1.25
GGCAGUUUGUUAAUGAAUGTT against Pcsk1 -0.901
GGAAAUGUUGAAUCUUGCUTT against Mfsd4a 0.0725
GGGUGAUUUCUACCUUCAATT against D630003M21Rik -0.496
GGAUAUUCCUGGACUGACATT against Rps6 -0.996
CCCACCAGAUUUCUACACCTT against Vsig2 -2
CGUGUGGUGUUGGUAUCAGTT against Spaca1 0.853
GGCAUUUUCGUAUAGUUACTT against B3gnt9 0.81
GGUGAUUUCUAUCGAUUUUTT against Dhrs9 0.144
CCUACUUGGGAAAGUUCGCTT against Egr3 1.5
CCAAGUAAGGACUAUAGAGTT against Gpatch2 -1.02
GGAUCGAAUCUUUACCUAUTT against Col9a1 0.932
GCACCAAUACAUUUGGACCTT against Nabp1 1.74
GGUGAAGAGGAAGAUCCUGTT against Ctdnep1 0.421
GGCAAUGUUUUUCUUGUUGTT against 9330132A10Rik -1.12
GCAUUUAUAAUUGCUGAACTT against Cbx1 -0.637
GGUUCGAGUCUCUUACUCUTT against Pou4f3 -0.574
GGACUCAAAUGUGAUGCAUTT against Prkcq -0.718
GGAGUGAUGUCUUCACUGATT against Snx31 -1.12
GCAUAUUACACAGCACUAGTT against Itgbl1 -0.802
CCGAAGCUUUAUCUUCUAUTT against Pkd2 -0.719
GGAACCAGUAUCCUGACAUTT against Prop1 -0.592
CCAAGGGUUGCUUCGAGCATT against Upk1a -0.489
GGGUAUGAUAUGUUAAUGATT against Ndufaf7 -0.434
GGCAAUGCACUUAUAACUCTT against Olfr118 0.389
GGAUCUACAUUGCUAAAGUTT against Dbil5 0.0731
GGUGGCCCAGUCUAAAGAATT against R74862 0.872
GGAUCUUAUUAUUUGAUCCTT against Mettl15 -0.671
GCCUAUGGGUCAUUUCAAATT against Dock11 -0.968
GGACAUCAUGGACCUGAAGTT against Bmerb1 -0.582
GCGAUAUGCCCUAACUGGATT against Mmp24 0.967
GGGAUAUCCUACCAGGUCATT against Ppard -1.24
GCGAGGUGAAAAGCUUCUGTT against Sobp -0.433
GCGAGUGUAUGCUUGAGAATT against Hspa12b 1.01
GGAGGAUUAUUACAGAAGGTT against Lhx9 1.57
GCACCUCUACACUUUAGAUTT against Rack1 -0.0792
GGACAAAAUAAUGCUUUCUTT against Cnnm1 0.0436
GCGGGACUUUAUCUCAUCCTT against Mfsd4b1 -0.815
CCUGUAAGAACCUUGCCUATT against Sytl3 0.733
GGAUGCAUUUUUUCUGGAATT against Nop53 0.85
GCAUUUGAAUCGACUACAGTT against Vti1b 0.691
GGUACACCAAGGCUUGCUATT against Coq8b -0.343
GGGAUUUGAGCAUCUUUCCTT against Lrrc40 0.571
GCCCAAGGUAACAACAAGCTT against Rtn4r 1.28
GGGAAUAUGUCUUGUGAUATT against Ddo 0.141
GGUUCCUUCGUGAAUGUCATT against Glp1r 0.0826
GGCUCAUCGAGAUUAACCCTT against Carns1 0.195
GGAAAGACAAAGAACUCUATT against Ssu72 -0.535
CGAUAAACUGGAUACCACUTT against Sntn 0.437
GGAAACUUUAGCAUGAAUGTT against Hmgxb4 -0.335
GGGAAGCAAAUCUAUACCCTT against Tnfrsf11a -0.243
GGAACAAUUGAUAAGACGATT against Guf1 0.237
GGCAGCUGAAGAUUAUGGATT against Tagln 0.837
GGACUGUACAGUGGCAUUATT against Cd70 -1.69
GCUUUUUGACUACGUAGCCTT against Hkdc1 0.0141
GGAAGAGAGCGAUUAAAUUTT against Rsrc2 0.839
GGCCAUGCUGAAAGUAUUUTT against Olfr561 -1.46
GGAUCUAGAACAGAAAAUGTT against Stat3 -1.55
GGCUGUUUGGCUUGUUUAATT against Golga7 1.82
GGAGCAUCUCUCCAGAUUGTT against Igsf9 0.567
GGAGCUAGAACUCAAUGAATT against Lingo1 0.65
GGCUAAAGCGAAAAAAAAGTT against Msl3 -0.114
GCCAUCACGAGCUAAAACCTT against Smad5 -1.91
GGAAGAACUUCAGAAUGCATT against Slirp -0.627
GGAAGACUAGGAGAGACGGTT against Pqlc3 -0.739
GGAUUGUGCAGAGCAUCUGTT against Card14 -1.45
GCUACGCAUUGAGGAGCUATT against Pkn1 0.168
GGUUGUAAGGAACUCUUGGTT against Slc22a29 -0.628
GGGCUAUCUAUCAUAGUUUTT against Scp2 1.17
GCCAAGACAUCAGAAGGAUTT against Nrxn1 0.202
GGCAUGCCUGUUGCUAUGATT against Cyp3a44 0.182
GCUAACACUGCGCUUGGAATT against 1700067K01Rik -1.39
CGUAACUGAGUCAAUUAGUTT against Intu 0.128
GGAAACUGGAUCAAACCAUTT against Smarcd3 -0.707
GGAAGAGCUUUCUGGAAAUTT against Ndrg2 0.226
GCAUUAGUCAUUGUUAACGTT against Hsd17b4 0.653
GCCUAAGCCUACCAAACGATT against Ints3 0.0965
